This is a sample that favours compounds with a hit; in the whole collection about 6% have one here.
D1 PAM: enhances dopamine response at the human D1 receptor; HEK293 TREx D1 cells, calcium flux, dopamine EC20 potentiation; AID 504651; 360,000 tested, 0.036% active; potentiation, % at 10 µM; in the data active = potentiation above about 30%
D1 ag: human D1 receptor agonism; P21728; HEK293 T-REx D1 cells, calcium flux, agonist mode; activation, % at 2 µM; 360,000 tested, 1% active; AID 504660; in the data active = activation above about 30%
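Agonism was scored from calcium flux recorded over 180 s (1 read/s) after pintool compound addition, following a 10-cycle baseline. Cells were inducible force-coupled HEK293 TREx D1, plated overnight at 30 C and loaded with no-wash calcium dye.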
D1 antag: human D1 dopamine receptor antagonism; P21728; activity change, negative = inhibition, % at 10 µM; 360,000 tested, 3.2% active; AID 504652; HEK293 TREx D1 cells, calcium flux, dopamine EC80; hits give low values; in the data active = activity change below about -30%
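Calcium flux readout: force-coupled, inducible Hek293 Trex D1 line, cells induced overnight at 30 C with tetracycline, dye-loaded 30–90 min at RT. Antagonism scored against EC80 dopamine challenge given 180 s after compound.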
D3 ag: agonists of human D3 dopamine receptor | P35462 | AID 652048 | 410,000 tested, 0.58% active | max activation, % | D3R DiscoveRx beta-arrestin cells, luminescence, 90 min; in the data active = max activation above about 30%
Target sequence (P35462 whole entry, looked up): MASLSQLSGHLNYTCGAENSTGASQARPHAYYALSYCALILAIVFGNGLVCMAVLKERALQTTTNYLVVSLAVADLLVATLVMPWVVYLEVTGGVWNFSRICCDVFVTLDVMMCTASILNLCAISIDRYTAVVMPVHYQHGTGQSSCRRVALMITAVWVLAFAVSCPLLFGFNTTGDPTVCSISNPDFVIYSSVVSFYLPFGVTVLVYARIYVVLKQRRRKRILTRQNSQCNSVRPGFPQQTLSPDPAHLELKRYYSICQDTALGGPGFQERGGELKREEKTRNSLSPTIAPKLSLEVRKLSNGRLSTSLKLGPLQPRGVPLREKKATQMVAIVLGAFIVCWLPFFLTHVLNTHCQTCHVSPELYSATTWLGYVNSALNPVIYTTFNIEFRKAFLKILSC
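Agonist-mode cell screen: cells plated at 1500/well and incubated overnight at 37 °C, then exposed to library compounds for 90 min at 37 °C. Detection reagent was added for 30–60 min at room temperature, and luminescence was read.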
DRD3 antagonist: D3 dopamine receptor (human) antagonism. D3R cells, DiscoveRx beta-arrestin luminescence, antagonist mode; hits give low values. 360,000 tested, 2.5% active. max response, negative = inhibition, %; in the data active = max response below about -50%; inconclusive = no clear call, values can overlap the other calls
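Cells plated overnight at 1500 cells/well, then exposed to library compounds with dopamine controls for 90 minutes at 37 degrees C. DiscoveRx reagent added for 30–60 minutes at room temperature; luminescence read, quantitative HTS format.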
Numbers stand for hits; – = inactive; ? = inconclusive; · = no result shown; ! = not confirmed by another sample.

SMILES	D1 PAM	D1 ag	D1 antag	D3 ag	DRD3 antagonist
CC(=O)C1=NOC2C(=O)N(c3ccc(Cl)cc3)C(=O)C12 (configuration not stated)	–	50	–	–	–
CC(O)(c1ccccc1)c1nc(-c2cccc(C(=O)O)c2)cs1 (configuration not stated)	·	·	·	–	–
COc1cccc(CN(C)C(=O)c2ccc(C)c(S(=O)(=O)N3CCCCC3)c2)c1	–	–	-36	–	–
Fc1ccc(C(NCCc2ccc(Cl)cc2)c2nnc(-c3ccccc3)o2)c(Cl)c1 (configuration not stated)	–	64	–	–	·
COc1cccc(-c2nn(-c3ccc(C)cc3)cc2C(=O)N(C)CC(=O)Nc2cccc(F)c2)c1	·	–	-32	–	–
COc1ccc(N2CCN(C(c3ccccc3OC)c3nnnn3C3CCCC3)CC2)cc1 (configuration not stated)	–	–	–	–	–
CN(Cc1ccccc1)C(=O)C1CCN(S(=O)(=O)c2ccc3c(c2)oc(=O)n3C)CC1	–	–	–	–	·
CC1=C(SCc2ccccc2)C(=O)c2ccccc2C1=O	·	·	·	–	-89
Cc1ccc(CNC(=O)Cn2ccn(-c3ccc(C)c(C)c3)c(=O)c2=O)cc1	–	–	–	–	·
COc1ccc(OC)c2sc(N(Cc3cccnc3)C(=O)c3ccc(C(C)=O)cc3)nc12	–	–	·	–	·
Brc1ccccc1CN1CCN(Cc2c[nH]c3ccccc23)CC1	·	·	·	–	-80
O=C(Cn1cc(S(=O)(=O)Cc2cccc(Cl)c2)c2ccccc21)Nc1ccccc1C(F)(F)F	–	–	–	–	·
COc1ccc(C(=O)N/N=C/c2sc(N3CCOCC3)nc2-c2ccccc2)cc1OC	–	–	–	–	–
N#Cc1ccsc1NC(=O)CN1C(=O)NC2(CCCC2)C1=O	–	–	-32.5	·	·
CC(O)c1cccc(-c2ccc(CN3C[C@]4(CO)O[C@@H](CO)C[C@@H]4S3(=O)=O)cc2)c1 (some centres not stated)	·	·	·	45	–
CCOC(=O)c1ccccc1NC(=O)Cn1ncc2c([nH]c3ccccc32)c1=O	–	–	–	–	·
O=C(Cn1c(=O)n(Cc2ccc(C(=O)NCc3ccccc3Cl)cc2)c(=O)c2ccccc21)Nc1ccc(F)c(Cl)c1	–	–	–	–	·
O=c1[nH]c2cc3c(cc2cc1C(c1nnnn1Cc1ccccc1)N1CCCCCC1)OCCO3 (configuration not stated)	–	–	–	–	–
CCCCN(CC)S(=O)(=O)c1ccc(C(=O)Nc2nnc(CSC)o2)cc1	–	–	–	–	-83
Cc1c(C(=O)Nc2ccc(C(C)C)cc2)sc2nc3n(c(=O)c12)CCC3	–	–	–	–	·
O=C(CN1CCSC1=NCc1ccccc1)c1ccc(Cl)cc1	–	–	–	–	-66.9
COCCCNC(=O)C(=O)NCC(c1ccc2c(c1)OCO2)N1CCOCC1 (configuration not stated)	–	–	–	–	·
COc1ccccc1CC(=O)Nc1ccc(S(=O)(=O)N(C)C2CCN(C)CC2)cc1	–	–	–	–	-51
COc1cccc(-c2nn(C)c3sc(C(=O)NCCc4ccc(Cl)cc4)cc23)c1	–	–	–	–	·
CCOC(=O)c1c(NC(=O)CSc2nnc3c(n2)[nH]c2ccccc23)sc2c1CCN(C)C2	·	·	·	–	-60
SMILES	D1 PAM	D1 ag	D1 antag	D3 ag	DRD3 antagonist
COc1ccc(NS(=O)(=O)c2cc([N+](=O)[O-])ccc2N/N=C\c2c(C)[nH]c3ccccc23)cc1	–	–	–	–	–
CC(=O)Nc1ccc(S(=O)(=O)N(CCCN2CCOCC2)Cc2cccs2)cc1	–	–	–	–	–
COc1c(OC(C)=O)ccc(/C=C/c2ccc3cccc(OC)c3n2)c1[N+](=O)[O-]	–	–	–	–	–
O=Cc1c[nH]c2ccccc12	–	–	-54.9	·	·
COc1cccc(OC)c1C(=O)NCCc1ccccc1	·	·	·	–	–
CCC(C(=O)NCc1ccco1)n1nc(C)c2c(C)n(-c3ccc(C)cc3)nc2c1=O (configuration not stated)	–	–	–	–	–
COc1ccc(C(=O)n2nc(-c3ccco3)nc2NCc2cccs2)cc1	–	–	–	–	·
COc1ccc(OC)c(CCNC(=O)c2cc3c(-c4ccccc4F)nn(C)c3s2)c1	–	–	–	–	·
CN(Cc1ccccc1)C(=O)CSc1nc2ccsc2c(=O)n1-c1ccc(F)cc1	–	–	–	–	·
O=C(NCCNc1nccc(C(F)(F)F)n1)c1cccc(C(F)(F)F)c1	–	–	-33.9	–	–
